# The supplement of paper PMC8728848
# The full list was thinned out, with the strongest signals kept by preference.
# B1: Clrb (Mus musculus) (protein)
# chain: ITGATKTEQIPVNKTYAACPQNWIGVENKCFYFSEYPSNWTFAQAFCMAQEAQLARFDNQDELNFLMRYKANFDSWIGLHRESSEHPWKWTDNTEYNNTIPIRGEERFAYLNNNGISSTRIYSLRMWICSKLNSYSLHCQTPFFPSGTKHHHHHHHHG
# What was measured:
# Experiment in all cases: glycan array binding signal (z-score within array); higher = stronger binding
# Conditions in all cases: glycan notation: IUPAC condensed, linker removed
# [1] = biological target: Fuc(a1-2)Gal(b1-4)[Fuc(a1-3)]GlcNAc(b1-3)[Neu5Ac(a2-6)Gal(b1-4)GlcNAc(b1-6)]Gal(b1-4)Glc
# Method in brief: (§1)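 Arrays were curated from the Consortium for Functional Glycomics database, 3228 in total, and kept only where the protein sequence was available. Binding is expressed as a within-array Z-score. This score was averaged across arrays of the same protein sequence at different concentrations or buffers and across linkers, and negative values can be read as non-binding.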
# [2] = biological target: Fuc(a1-2)[Gal(a1-3)]Gal
# Method in brief: as §1
# [3] = biological target: Fuc(a1-2)[GalNAc(a1-3)]Gal(b1-4)GlcNAc(b1-2)Man(a1-3)[Fuc(a1-2)[GalNAc(a1-3)]Gal(b1-4)GlcNAc(b1-2)Man(a1-6)]Man(b1-4)GlcNAc(b1-4)[Fuc(a1-6)]GlcNAc
# Method in brief: as §1
# [4] = biological target: Fuc(a1-2)[GalNAc(a1-3)]Gal(b1-4)GlcNAc(b1-3)Gal(b1-4)GlcNAc(b1-3)Gal(b1-4)GlcNAc
# Method in brief: as §1
# [5] = biological target: Fuc(a1-2)[GalNAc(a1-3)]Gal(b1-4)[Fuc(a1-3)]GlcNAc(b1-3)GalNAc
# Method in brief: as §1
# [6] = biological target: Fuc(b1-3)GlcNAc
# Method in brief: as §1
# [7] = biological target: Gal(a1-3)Gal(b1-4)GlcNAc(b1-3)GalNAc
# Method in brief: as §1
# [8] = biological target: Gal(a1-6)Glc
# Method in brief: as §1
# [9] = biological target: Gal(b1-3)GlcNAc(b1-2)[Gal(b1-3)GlcNAc(b1-6)]Man(a1-6)[Gal(b1-3)GlcNAc(b1-2)Man(a1-3)]Man(b1-4)GlcNAc(b1-4)GlcNAc
# Method in brief: as §1
# [10] = biological target: Gal(b1-3)GlcNAc(b1-3)Gal(b1-3)GlcNAc
# Method in brief: as §1
# [11] = biological target: Gal(b1-3)[Fuc(a1-4)]GlcNAc
# Method in brief: as §1
# [12] = biological target: Gal(b1-3)[Fuc(a1-4)]GlcNAc(b1-3)Gal(b1-3)[Fuc(a1-4)]GlcNAc
# Method in brief: as §1
# [13] = biological target: Gal(b1-3)[GlcNAc(b1-6)]GalNAc
# Method in brief: as §1
# [14] = biological target: Gal(b1-4)GlcNAc
# Method in brief: as §1
# [15] = biological target: Gal(b1-4)GlcNAc(b1-2)Man(a1-3)Man(b1-4)GlcNAc(b1-4)GlcNAc
# Method in brief: as §1
# [16] = biological target: Gal(b1-4)GlcNAc(b1-2)[Gal(b1-4)GlcNAc(b1-6)]Man(a1-6)[GlcNAc(b1-4)][Gal(b1-4)GlcNAc(b1-2)Man(a1-3)]Man(b1-4)GlcNAc(b1-4)GlcNAc
# Method in brief: as §1
# [17] = biological target: Gal(b1-4)GlcNAc(b1-3)[Fuc(a1-3)GlcNAc(b1-6)]Gal(b1-4)Glc
# Method in brief: as §1
# [18] = biological target: Gal(b1-4)GlcNAc(b1-3)[GlcNAc(b1-6)]Gal(b1-4)GlcNAc
# Method in brief: as §1
# [19] = biological target: Gal3S6S(b1-4)GlcNAc
# Method in brief: as §1
# [20] = biological target: Gal4S(b1-4)GlcNAc
# Method in brief: as §1
# [21] = biological target: Gal4S6S(b1-4)GlcNAc
# Method in brief: as §1
# [22] = biological target: Gal6S(b1-3)GlcNAc6S
# Method in brief: as §1
# [23] = biological target: GalNAc(a1-3)GalNAc(a1-3)Gal(a1-4)Gal(b1-4)GlcNAc
# Method in brief: as §1
# [24] = biological target: GalNAc(b1-3)Gal(a1-6)Gal(b1-4)Glc
# Method in brief: as §1
# [25] = biological target: GalNAc(b1-4)GlcNAc(b1-2)Man(a1-3)[GalNAc(b1-4)GlcNAc(b1-2)Man(a1-6)]Man(b1-4)GlcNAc(b1-4)GlcNAc
# Method in brief: as §1
# [26] = biological target: GalNAc6S(b1-4)GlcNAc
# Method in brief: as §1
# [27] = biological target: Glc(a1-4)Glc(a1-4)Glc(a1-4)Glc
# Method in brief: as §1
# [28] = biological target: GlcNAc(a1-3)Gal(b1-4)GlcNAc
# Method in brief: as §1
# [29] = biological target: GlcNAc(a1-4)Gal(b1-3)GlcNAc
# Method in brief: as §1
# [30] = biological target: GlcNAc(a1-4)Gal(b1-4)GlcNAc
# Method in brief: as §1
# [31] = biological target: GlcNAc(a1-4)Gal(b1-4)GlcNAc(b1-3)Gal(b1-4)GlcNAc(b1-3)Gal(b1-4)GlcNAc
# Method in brief: as §1
# [32] = biological target: GlcNAc(b1-2)Man(a1-3)[GlcNAc(b1-4)][GlcNAc(b1-2)Man(a1-6)]Man(b1-4)GlcNAc(b1-4)[Fuc(a1-6)]GlcNAc
# Method in brief: as §1
# [33] = biological target: GlcNAc(b1-2)[GlcNAc(b1-4)]Man(a1-3)[GlcNAc(b1-4)][GlcNAc(b1-2)Man(a1-6)]Man(b1-4)GlcNAc(b1-4)GlcNAc
# Method in brief: as §1
# [34] = biological target: GlcNAc(b1-3)Gal(b1-4)GlcNAc(b1-2)[GlcNAc(b1-3)Gal(b1-4)GlcNAc(b1-6)]Man(a1-6)[GlcNAc(b1-3)Gal(b1-4)GlcNAc(b1-2)Man(a1-3)]Man(b1-4)GlcNAc(b1-4)GlcNAc
# Method in brief: as §1
# [35] = biological target: GlcNAc(b1-3)Man
# Method in brief: as §1
# [36] = biological target: GlcNAc(b1-4)GlcNAc(b1-4)GlcNAc(b1-4)GlcNAc(b1-4)GlcNAc(b1-4)GlcNAc
# Method in brief: as §1
# [37] = biological target: GlcNAc(b1-6)Gal(b1-4)GlcNAc
# Method in brief: as §1
# [38] = biological target: Man(a1-3)[Man(a1-6)]Man(b1-4)GlcNAc(b1-4)GlcNAc
# Method in brief: as §1
# [39] = biological target: Neu5Ac(a2-3)Gal(b1-3)[Fuc(a1-4)]GlcNAc(b1-3)Gal(b1-3)[Fuc(a1-4)]GlcNAc
# Method in brief: as §1
# [40] = biological target: Neu5Ac(a2-3)Gal(b1-4)GlcNAc(b1-2)Man(a1-3)[Neu5Ac(a2-3)Gal(b1-4)GlcNAc(b1-2)Man(a1-6)]Man(b1-4)GlcNAc(b1-4)[Fuc(a1-6)]GlcNAc
# Method in brief: as §1
# [41] = biological target: Neu5Ac(a2-3)Gal(b1-4)GlcNAc(b1-3)Gal(b1-3)GlcNAc
# Method in brief: as §1
# [42] = biological target: Neu5Ac(a2-3)Gal(b1-4)GlcNAc(b1-3)GalNAc
# Method in brief: as §1
# [43] = biological target: Neu5Ac(a2-3)Gal(b1-4)GlcNAc(b1-6)GalNAc
# Method in brief: as §1
# [44] = biological target: Neu5Ac(a2-3)Gal(b1-4)[Fuc(a1-3)]GlcNAc(b1-3)GalNAc
# Method in brief: as §1
# [45] = biological target: Neu5Ac(a2-3)Gal6S(b1-4)GlcNAc
# Method in brief: as §1
# [46] = biological target: Neu5Ac(a2-6)Gal(b1-4)GlcNAc(b1-2)Man(a1-3)[GlcNAc(b1-2)Man(a1-6)]Man(b1-4)GlcNAc(b1-4)GlcNAc
# Method in brief: as §1
# [47] = biological target: Neu5Ac(a2-6)Gal(b1-4)GlcNAc(b1-2)Man(a1-6)[Man(a1-3)]Man(b1-4)GlcNAc(b1-4)GlcNAc
# Method in brief: as §1
# [48] = biological target: Neu5Ac(a2-6)Gal(b1-4)GlcNAc(b1-3)Gal(b1-4)GlcNAc(b1-3)GalNAc
# Method in brief: as §1
# [49] = biological target: Neu5Ac(a2-6)Gal(b1-4)GlcNAc(b1-3)Gal(b1-4)[Fuc(a1-3)]GlcNAc(b1-3)Gal(b1-4)[Fuc(a1-3)]GlcNAc
# Method in brief: as §1
# [50] = biological target: Neu5Ac(a2-6)GalNAc
# Method in brief: as §1
# [51] = biological target: Neu5Ac(a2-6)GalNAc(b1-4)GlcNAc
# Method in brief: as §1
# [52] = biological target: Neu5Ac(a2-8)Neu5Ac(a2-8)Neu5Ac(a2-3)[Gal(b1-3)GalNAc(b1-4)]Gal(b1-4)Glc
# Method in brief: as §1
# [53] = biological target: Neu5Ac(a2-8)Neu5Ac(a2-8)Neu5Ac(a2-8)Neu5Ac(a2-3)[GalNAc(b1-4)]Gal(b1-4)Glc
# Method in brief: as §1
# [54] = biological target: Neu5Gc(a2-6)GalNAc
# Method in brief: as §1
binder,measurement,setting,value
B1,glycan array binding signal (z-score),[1],-0.359
same,glycan array binding signal (z-score),[2],-0.293
same,glycan array binding signal (z-score),[3],-0.417
same,glycan array binding signal (z-score),[4],-0.215
same,glycan array binding signal (z-score),[5],-0.299
same,glycan array binding signal (z-score),[6],-0.294
same,glycan array binding signal (z-score),[7],-0.505
same,glycan array binding signal (z-score),[8],-0.176
same,glycan array binding signal (z-score),[9],-0.249
same,glycan array binding signal (z-score),[10],-0.431
same,glycan array binding signal (z-score),[11],-0.303
same,glycan array binding signal (z-score),[12],-0.404
same,glycan array binding signal (z-score),[13],-0.186
same,glycan array binding signal (z-score),[14],-0.146
same,glycan array binding signal (z-score),[15],-0.355
same,glycan array binding signal (z-score),[16],-0.157
same,glycan array binding signal (z-score),[17],-0.386
same,glycan array binding signal (z-score),[18],5.13
same,glycan array binding signal (z-score),[19],-0.099
same,glycan array binding signal (z-score),[20],-0.31
same,glycan array binding signal (z-score),[21],-0.101
same,glycan array binding signal (z-score),[22],-0.357
same,glycan array binding signal (z-score),[23],-0.541
same,glycan array binding signal (z-score),[24],-0.023
same,glycan array binding signal (z-score),[25],4.64
same,glycan array binding signal (z-score),[26],4.38
same,glycan array binding signal (z-score),[27],-0.498
same,glycan array binding signal (z-score),[28],5.77
same,glycan array binding signal (z-score),[29],3.81
same,glycan array binding signal (z-score),[30],4.2
same,glycan array binding signal (z-score),[31],5.29
same,glycan array binding signal (z-score),[32],4.51
same,glycan array binding signal (z-score),[33],4.02
same,glycan array binding signal (z-score),[34],0.54
same,glycan array binding signal (z-score),[35],-0.377
same,glycan array binding signal (z-score),[36],7.67
same,glycan array binding signal (z-score),[37],1.87
same,glycan array binding signal (z-score),[38],-0.297
same,glycan array binding signal (z-score),[39],-0.359
same,glycan array binding signal (z-score),[40],-0.226
same,glycan array binding signal (z-score),[41],-0.383
same,glycan array binding signal (z-score),[42],-0.44
same,glycan array binding signal (z-score),[43],-0.392
same,glycan array binding signal (z-score),[44],-0.205
same,glycan array binding signal (z-score),[45],-0.365
same,glycan array binding signal (z-score),[46],-0.472
same,glycan array binding signal (z-score),[47],-0.503
same,glycan array binding signal (z-score),[48],-0.628
same,glycan array binding signal (z-score),[49],-0.211
same,glycan array binding signal (z-score),[50],-0.508
same,glycan array binding signal (z-score),[51],4.69
same,glycan array binding signal (z-score),[52],-0.421
same,glycan array binding signal (z-score),[53],-0.449
same,glycan array binding signal (z-score),[54],-0.377
